PubChem BioAssay AID686978 (National Center for Advancing Translational Sciences (NCATS), 2013)
Hit rate of the full screen: of about 420,000 compounds, about 64,000 (15%) were called active. Another 27% or so got no clear call; they are omitted. The call rests on the fitted dose curve; in most records, active means well fitted inhibition curve with a large enough effect; inconclusive means small, poorly fitted or top-dose-only effect; inactive means flat fitted curve, though single readings scatter. The list is a sample of the results. Where a call stands in place of a potency, no number is given.

Assay: qHTS for Inhibitors of human tyrosyl-DNA phosphodiesterase 1 (TDP1): qHTS in cells in absence of CPT; further: nearly all actives have a fitted effect of over 55% in size
Settings: DT40 Tdp1-/- hTDP1 cells, no CPT, ATP luminescence, 48 h; activity change, negative = growth inhibition: at 46.2 µM (top of the series)
Procedure, shortened: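 No-CPT arm: Tdp1-/-;hTDP1 DT40 cells (400/well) plus compounds, incubated ≥48 hr at 37 °C. Readout CellTiter-Glo luminescence.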
Potency means the concentration at half of the fitted maximal effect.

SMILES | Potency
CCC(=O)Nc1ccccc1C(=O)N1CCN(Cc2ccccc2)CC1 | inactive
c1ccc(CCc2ccccn2)cc1 | inactive
CCOc1cc(/C=N/O)cc(Br)c1OC | inactive
COc1cccc(/C=C2/SC(=S)N(CC(=O)NC3C=CS(=O)(=O)C3)C2=O)c1 (stereo unspecified) | inactive
O=C(NNS(=O)(=O)c1ccccc1C(F)(F)F)c1cc2ncc(C(F)(F)F)cc2s1 | inactive
COc1ccc(CCNC(=O)CN2C(=O)CCSc3ccccc32)c(OC)c1 | inactive
Cc1cccc(N(CC(=O)N2CCOCC2)S(C)(=O)=O)c1 | inactive
Cc1ccc(NC(=O)CS(=O)CC(=O)N(c2ccccc2)C(C)C(=O)NC2CCCC2)cc1 (stereo unspecified) | inactive
CC(=O)O[C@H]1CC[C@@]2(C)[C@@H](CC[C@@H]3[C@@H]2CC[C@]2(C)[C@@H](C(C)(C)O)C[C@@H]32)C1 | inactive
O=C(Cc1ccccc1)NC(=S)Nc1ccc(N2CCCCC2)cc1 | 23.1 µM (active)
Cn1c(N)cc(=O)n(C)c1=S | inactive
Cc1cccc(NC(=S)NCc2ccc3[nH]c4c(c3c2)CCCC4)c1 | 18.4 µM (active)
Cc1cc(/C=N/NC(=O)c2cccnc2)c(C)n1CC(C)C | inactive
O=C(CSCc1ccccc1)N1CCc2ccccc21 | inactive
Cc1cc(C)cc(OCC(=O)O/N=C(\N)Cc2ccc([N+](=O)[O-])cc2)c1 | inactive
COc1ccccc1NC(=O)C[n+]1ccccc1 | inactive
CC(=O)c1nc(N2C(=O)C3CC=C(C)CC3C2=O)sc1C (stereo unspecified) | inactive
NC(=S)N/N=C/c1coc2cc(Cl)ccc2c1=O | inactive
Cc1cc(NC(=O)c2ccc(F)cc2)ccc1NC(=O)c1ccco1 | inactive
COC(=O)C[C@@H]1C=C[C@@H](NC(=O)c2cccnc2)[C@@H](CO)O1 | inactive
CCOC(=O)c1ccccc1NC(=O)CCc1c(C)nc2c(c1C)c(=O)n(C)c(=O)n2C | inactive
O=C(CCc1nnc2ccc(NCCCN3CCCC3=O)nn12)NCc1ccccc1Cl | inactive

SMILES | Potency
COc1ccc(N(C)C(=O)C2CCN(S(=O)(=O)c3cc(Br)cc4c3N(C(C)=O)CC4)CC2)cc1 | inactive
COc1ccccc1CN1CCN(Cc2cc(OC)c(OC)cc2OC)CC1 | inactive
Nc1cc(N)nc(SCc2ccc(Cl)cc2)n1 | inactive
CCOC(=O)N1CCN(CC(=O)Nc2cc(C)nn2-c2nc3ccccc3s2)CC1 | 23.1 µM (active)
Clc1ccc(Cn2ncc3c(NCc4cccnc4)ncnc32)cc1 | 20.6 µM (active)
COc1ccc(N(CC(=O)NC(C)(C)C)C(=O)c2ccco2)cc1 | inactive
CCOC(=O)c1c(NC(=O)c2ccc(S(=O)(=O)N3CCCC(C)C3)cc2)sc2c1CCN(C(C)C)C2 (stereo unspecified) | 10.3 µM (active)
COc1ccccc1/C=C/C(=O)OCC(=O)NC1CCCCCC1 | inactive
CCCC(C(=O)n1nc(C)cc1C)C(NS(=O)(=O)c1ccc(C)cc1)c1ccccc1 (stereo unspecified) | 23.1 µM (active)
O=C(Cn1nc(Cc2cccnc2)c2ccccc2c1=O)NCC1CCCO1 (stereo unspecified) | inactive
COc1ccc2c(c1)c(=O)c(S(=O)(=O)c1ccc(F)cc1)cn2CC(=O)Nc1ccc(C)cc1C | inactive
C[C@@H]1O[C@@H](OC[C@H]2O[C@@H](Oc3c(-c4cccc(O)c4O)oc4cc(O)cc(O)c4c3=O)[C@H](O)[C@@H](O)[C@@H]2O)[C@H](O)[C@H](O)[C@H]1O | inactive
Nc1ccc2c(c1)C(=Cc1cccnc1)c1ccccc1-2 | inactive
COc1ccccc1Oc1nc(-c2cccnc2)nc2ccccc12 | 20.6 µM (active)
COc1ccc(/C=C2\SC(=S)N(CC(=O)NNC(=O)c3ccncc3)C2=O)cc1 | inactive
CN(CC(=O)Nc1cccc2c1CCCC2)S(=O)(=O)c1ccc(Cl)cc1 | inactive
CN(C)C(=O)c1ccc(-c2cncnc2Nc2ccccc2)cc1 | inactive
Cc1nn(-c2ccccc2)c2sc(C(=O)N(Cc3ccco3)C(C)C(=O)NC(C)(C)C)cc12 (stereo unspecified) | 14.6 µM (active)
Cc1cc(NC(=O)CCC(=O)N(CC(=O)NCC2CCCO2)c2ccccc2)no1 (stereo unspecified) | inactive
Cc1cccc(COc2ccccc2/C=N/Nc2ccc([N+](=O)[O-])cc2)c1 | 20.6 µM (active)
C=CCn1c(CSc2nc3ccccc3s2)nnc1SCC(=O)NCc1ccco1 | inactive
CCCS(=O)(=O)NC(=O)C1(C)CCN(C(=O)c2sccc2C)C1 (stereo unspecified) | inactive

SMILES | Potency
COc1ccc(NC(=O)NC2CC3CCCC(C2)N3Cc2ccccc2)cc1 (stereo unspecified) | inactive
C#CCN1CC(C)/C(=N/O)CC1C (stereo unspecified) | inactive
COc1ccccc1N1CCC(N2CCN(CC(C)(C)C)C(CCO)C2)CC1 (stereo unspecified) | inactive
O=C1CC(c2ccccc2)=NN1c1ccc([N+](=O)[O-])cc1 | 16.4 µM (active)
O=C1NC(O)CCN1C1CC(O)C(CO)O1 (stereo unspecified) | inactive
Cc1ccc(C)c2sc(NC(=O)c3ccc(S(=O)(=O)N4CCCC4)cc3)nc12 | 29.1 µM (active)
COc1ccc(C(C)=O)cc1CN1C(=O)NC2(CCCCC2C)C1=O (stereo unspecified) | inactive
CCN(CCCNC(=O)Cn1ncc2c([nH]c3ccccc32)c1=O)c1cccc(C)c1 | inactive
Cc1cccc(N)c1SC1CCCCC1O (stereo unspecified) | inactive
C[C@H](NC(=O)[C@@H]1CCCN1C(=O)[C@@H]1CCCN1C(=O)c1ccccc1)c1ccccc1 | inactive
COc1ccc(CNC(=O)c2ccc(NC(=O)N3CC4CCCN4c4ccccc43)cc2)cc1 (stereo unspecified) | 20.6 µM (active)
Cc1c(NC(=O)CSc2nnc(-c3cccnc3)n2N)c(=O)n(-c2ccccc2)n1C | inactive
C[C@H]1CN([C@@H](C)CO)C(=O)CCCn2nncc2CO[C@@H]1CN(C)S(=O)(=O)c1cccc(C#N)c1 | inactive
CCOC(=O)c1ccc2[nH]c3c(c2c1)CCCC3NC=O (stereo unspecified) | inactive
CN(Cc1ccccc1)C(=O)c1ccc(NC2=NC3CS(=O)(=O)CC3S2)cc1 (stereo unspecified) | inactive
N#Cc1ccc(-c2ccc(Cl)cc2)nc1Oc1ccc(F)cc1 | inactive
Nc1cc(=O)nc(SCc2ccccc2)n1Cc1ccco1 | inactive
Cc1cc(NC(=O)c2ccccc2C)no1 | inactive
Cc1ccc(S(=O)(=O)N[C@H]2CCC[C@@H]2O)cc1 | inactive
CCc1cccc(NC(=O)c2cnc(N3CCOCC3)c3ccccc23)c1 | 11.6 µM (active)
CCc1ccc(C(=O)N2CCN(S(=O)(=O)c3sc(C(=O)O)c(C)c3C(=O)O)CC2)cc1 | inactive
Cc1[nH]c(N)nc(=S)c1CCCNc1ccccc1 | 16.4 µM (active)

SMILES | Potency
O=C(c1ccc(NS(=O)(=O)c2ccc3[nH]c(=O)[nH]c3c2)cc1)N1CCCCC1 | inactive
O=C(COC(=O)c1ccc(F)cc1)NCC1COc2ccccc2O1 (stereo unspecified) | inactive
O=C(C1CCCO1)N1CCN(C(=S)NC2CC2)CC1 (stereo unspecified) | inactive
CCCCn1c(N)c(N(CCC(C)C)C(=O)COC(=O)c2ccc(CC)cc2)c(=O)[nH]c1=O | inactive
CCN(CCn1cccn1)C(=O)CC1C(=O)NCCN1Cc1cccc(OC)c1OC (stereo unspecified) | inactive
COc1ccc(CCNC(=O)COC(=O)c2ncc(Cl)c(Cl)c2Cl)cc1OC | inactive
Cc1nn(Cc2ccccc2)c(C)c1C(=O)N1CCN(CC(=O)Nc2ccccc2Cl)CC1 | 23.1 µM (active)
COc1ccc(COC(=O)N/N=C(\C)CC(=O)Nc2ccc(Cl)cc2)cc1 | inactive
N/C(=N\OC(=O)c1ccc2c(c1)OCO2)c1ccc(Br)cc1 | inactive
Cc1ccc(-n2nc3ccc(NC(=O)/C=C/c4ccco4)cc3n2)cc1C | 18.4 µM (active)
CCCc1nc2ccccc2n1C(C)C(=O)NC(C)(C)C (stereo unspecified) | inactive
COc1ccc(OCc2cccc(C(=O)N3CCCC3)c2)cc1 | inactive
CC(C)(O)C#Cc1ccc(CNC[C@H]2O[C@@H](n3cnc4c(=O)[nH]c(N)nc43)[C@H](O)[C@@H]2O)s1 | inactive
Cc1ccc(CSc2oc(-c3cccs3)nc2S(=O)(=O)c2ccc(C)cc2)cc1 | 5.17 µM (active)
O=C(Nc1ccc(C(=O)OCc2cc(=O)n3nc(C4CC4)sc3n2)cc1)c1ccc(F)cc1 | inactive
Cc1ccccc1N1CC(c2nc3ccccc3[nH]2)CC1=O (stereo unspecified) | inactive
CCN(CC)C(=O)CN(c1cccc([N+](=O)[O-])c1)S(=O)(=O)c1ccccc1 | inactive
CCOC(=O)N1CCN(C(=O)CN(c2ccc(C)c(C)c2)S(=O)(=O)c2ccccc2)CC1 | inactive
Cn1c(=O)[nH]c(=O)c2c1nc(N1CCN(C(c3ccccc3)c3ccccc3)CC1)n2CCO | 16.4 µM (active)
N#Cc1c2c(c(-c3ccccc3)[nH]c1=O)CCCC2 | inactive
CCC1C(C#N)=C(SC)NC2=C1C(=O)CC(C)(C)C2 (stereo unspecified) | inactive
CC(OC(=O)CCc1nc(=O)c2ccccc2n1C)C(=O)NCc1ccc2c(c1)OCO2 (stereo unspecified) | inactive

SMILES | Potency
C[C@H](NC(=O)C1CC(=O)N(c2ccc3c(c2)OCO3)C1)C(=O)NCc1ccco1 (stereo partly specified) | inactive
CCC(=O)Nc1ccc2nc(C)n(Cc3ccccc3Cl)c(=O)c2c1 | inactive
CC(C)C(c1nnnn1C1CCCCC1)N1CCN(C(=O)c2ccco2)CC1 (stereo unspecified) | inactive
CCN(CC)C(=O)CSc1nnc(C2CCCCC2)o1 | inactive
CC(=O)OC(C)C[N+](C)(C)C (stereo unspecified) | inactive
CCCCOP(=O)(c1ccc(N(C)C)cc1)C(O)c1cc(OC)ccc1OC (stereo unspecified) | inactive
O=C(COc1ccc(Cl)cc1)NCCC1=CCCCC1 | inactive
COc1ccc(CNC(=O)COc2cccnc2[N+](=O)[O-])cc1 | inactive
COc1ccc(-n2c(-c3ccc(OC)c(OC)c3)n[nH]c2=S)cc1 | inactive
Cc1ccc(Nc2nc(CSc3nnnn3-c3ccccc3)cc(=O)[nH]2)cc1 | 18.4 µM (active)
C=CCC[C@@H](Cc1ccc(F)cc1)C(=O)OC[C@@H](C)NC(=O)[C@H](CC=C)CC(=O)N(CCO)Cc1ccccc1 | 8.2 µM (active)
Oc1c(C(c2cccs2)N2CCN(c3ccc(F)cc3)CC2)sc2ncnn12 (stereo unspecified) | inactive
CCOc1ccc(C(C)=O)cc1COC(=O)CN1C(=O)NC2(CCCC2)C1=O | inactive
O=C(CCNC(=O)c1ccccc1Cl)NCc1ccco1 | inactive
O=C(CSc1ncn[nH]1)Nc1ccc(Br)cc1Br | inactive
Cc1ccc(C(=O)C(=S)N2CCOCC2)cc1 | inactive
Cc1ccc2[nH]cc(CCCN3C(=O)c4ccccc4C3=O)c2c1 | inactive
Cc1cc(C)cc(NS(=O)(=O)c2ccc(Oc3ncc(C(F)(F)F)cc3Cl)cc2)c1 | 13 µM (active)
